# Source: PubChem BioAssay (NCI)
# Compounds without any hit were thinned out: in the full panel of roughly 83,000, 20% have a hit.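 Assay: single dose, 48 h. Readout: percent growth (0 = no net growth; negative = cell death). Active: <10.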 Values without a mark were called inactive. Activity calls are given as the source filed them.
# Key:
# Assay in all cases: NCI-60 one-dose screen, 48 h (100 = growth as untreated, 0 = no growth, -100 = all killed)
# Settings in all cases: 10 µM
# NCI-H23 lung = tested on: NCI-H23 lung
# NCI-H226 lung = tested on: NCI-H226 lung
# NCI-H322M lung = tested on: NCI-H322M lung
# HOP-62 NSCLC = tested on: HOP-62 NSCLC
# NCI-H460 lung = tested on: NCI-H460 lung
# HOP-92 NSCLC = tested on: HOP-92 NSCLC
# NCI-H522 lung = tested on: NCI-H522 lung
# A549/ATCC NSCLC = tested on: A549/ATCC NSCLC
# 786-0 renal = tested on: 786-0 renal
# COLO 205 colon = tested on: COLO 205 colon
# DU-145 prostate = tested on: DU-145 prostate
# K-562 leukemia = tested on: K-562 leukemia
# MALME-3M melanoma = tested on: MALME-3M melanoma
# MDA-MB-231 breast = tested on: MDA-MB-231 breast
# RXF 393 renal = tested on: RXF 393 renal
# SF-268 CNS = tested on: SF-268 CNS
# SF-295 CNS = tested on: SF-295 CNS
# SF-539 CNS = tested on: SF-539 CNS
# UACC-257 melanoma = tested on: UACC-257 melanoma
# M14 melanoma = tested on: M14 melanoma
SMILES,growth (NCI-H23 lung),growth (NCI-H226 lung),growth (NCI-H322M lung),growth (HOP-62 NSCLC),growth (NCI-H460 lung),growth (HOP-92 NSCLC),growth (NCI-H522 lung),growth (A549/ATCC NSCLC),growth (786-0 renal),growth (COLO 205 colon),growth (DU-145 prostate),growth (K-562 leukemia),growth (MALME-3M melanoma),growth (MDA-MB-231 breast),growth (RXF 393 renal),growth (SF-268 CNS),growth (SF-295 CNS),growth (SF-539 CNS),growth (UACC-257 melanoma),growth (M14 melanoma)
N#Cc1ncc(-c2cc(F)ccc2F)c(NC2CCCCCC2)n1,89.9%,92.6%,73.6%,65.9%,48.5%,65.2%,68%,78%,97.6%,100%,97.8%,90.2%,114%,60.7%,82.8%,60%,69.1%,79.7%,81.8%,104%
CC(=O)c1ccc(NCn2nc(-c3ccc(Cl)cc3)oc2=S)cc1,104%,106%,110%,69.9%,106%,104%,92%,79.2%,105%,107%,109%,88.1%,114%,87.8%,117%,109%,102%,95%,93%,104%
C=CCn1c(C)nc2cc(Nc3nc(Nc4ccc5nc(C)n(CC=C)c5c4)c4ccccc4n3)ccc21,-69.2% (active),-47.1% (active),-92.2% (active),-99.5% (active),-84.2% (active),-79% (active),-94.8% (active),-67.1% (active),-70.6% (active),-100% (active),-96% (active),-27.7% (active),-68.3% (active),-85.8% (active),-97.4% (active),-69.8% (active),-86.6% (active),-95.8% (active),-79.8% (active),-88% (active)
O=C(Nc1ccc(OCc2nnc(-c3ccccc3)o2)c(F)c1)Nc1ccc(Cl)c(Cl)c1,53%,72.3%,62.5%,76.6%,36.6%,55.5%,35%,55.5%,82.1%,58.9%,64.1%,34.4%,57.8%,64.5%,56.3%,80.7%,39.4%,75.5%,59.9%,70.4%
COCCOC(=O)NC(=O)Nc1ccc(C(=O)c2ccc(Cl)cc2)cc1,36.2%,46.2%,57.9%,28.5%,23.3%,32.9%,10.7%,41.8%,47%,13.4%,38.2%,11.7%,56.8%,49.8%,40%,55.2%,21.9%,15.4%,50.8%,20.2%
COc1cc(C(c2c[nH]c3ccccc23)N2CCCC2)ccc1OCc1ccccc1 (stereo not given),82%,80.1%,72.7%,90.3%,98.9%,12.7%,71.1%,94.5%,87.4%,104%,95.9%,71.2%,81.8%,58.4%,52.9%,74.6%,93.8%,4.28% (active),85.3%,88.2%
COc1ccc(-n2nnc3c(sc4ccccc43)c2=O)cc1,68.5%,24.7%,37.7%,-8.23% (active),-18.2% (active),-4.08% (active),56.6%,10.8%,21.4%,80.7%,60.2%,91.5%,80.6%,53.8%,45%,53.1%,42.3%,54.7%,80.8%,86.5%
CC(C)c1[nH]nc2c(NCc3ccc(-c4ccccn4)cc3)nc(SCCN)nc12,-34.8% (active),-0.633% (active),10.3%,-15.3% (active),3.31% (active),-11.1% (active),-54.8% (active),6.81% (active),6.26% (active),-48.2% (active),5.83% (active),3.89% (active),-41.3% (active),5.07% (active),-71.4% (active),-0.883% (active),4.57% (active),-54.4% (active),1.34% (active),-43.1% (active)
O=C(Nc1ccc(OS(=O)(=O)Cc2ccccc2)cc1)C12CC3CC(CC(C3)C1)C2,84.8%,90.3%,95.3%,79.3%,68.8%,59.9%,81.6%,78.5%,94.1%,27.4%,87.4%,13.1%,91.8%,78.7%,99%,84.6%,60.3%,86.1%,99%,77.4%
CC(C)C[C@H](NC(=O)Cn1ccc(Nc2ccccc2)cc1=O)B(O)O,44.1%,-71.1% (active),91.5%,49.5%,77.3%,1.31% (active),-24% (active),71.4%,33.1%,40.8%,38.9%,39.1%,-11.7% (active),48.9%,-16.7% (active),34.2%,37.8%,-57.7% (active),7.65% (active),31.8%
CS(=O)(=O)Nc1ccc(Nc2c3ccccc3nc3cc(Cl)ccc23)cc1,42.7%,-4.26% (active),50.6%,25%,8.44% (active),-10.7% (active),16.2%,9.01% (active),19.6%,43.1%,24.2%,20.6%,28.3%,86.5%,20.9%,37.6%,-13.5% (active),30.7%,48%,36.6%
COc1cc(C2C(C#N)=C(c3c[nH]c4ccccc34)Nc3nc(N)[nH]c(=O)c32)cc(OC)c1OC (stereo not given),80.7%,86.3%,104%,82.9%,106%,47.8%,-11.7% (active),105%,100%,65%,86.5%,50.4%,71.1%,89.5%,73.2%,88.3%,97.6%,48.4%,99.1%,95.7%
COc1ccc(-c2cc(/C=C/C(=O)c3ccc(N)cc3)[nH]n2)cc1OC,51.6%,82.3%,38.3%,55.4%,3.19% (active),33.5%,24.7%,32%,42.6%,27.1%,22.8%,24.4%,109%,38.8%,21.2%,18.8%,41%,7.79% (active),126%,84.4%
O=c1ccc2nc(-c3ccccc3)nn(-c3ccccc3)c-2c1,54.4%,68.1%,88.2%,69.5%,81.4%,-33% (active),-90.5% (active),73.7%,48.6%,-78.8% (active),-95.4% (active),-39% (active),-92.5% (active),76.3%,-92.8% (active),70.5%,23.9%,105%,-97.3% (active),51.2%
Cc1ccc(C)c(S(=O)(=O)NC2c3ccccc3Oc3ccccc32)c1,98%,90.3%,88.3%,96.1%,105%,59.6%,31.6%,96.7%,88%,99.2%,112%,90%,93.2%,95.2%,91.3%,95%,98.1%,97.3%,109%,101%
Cc1cc(Nc2cccc(F)c2)nc(NCc2ccccc2)n1,-2.43% (active),40.4%,63.2%,70.5%,6.63% (active),-2.56% (active),6.89% (active),16.2%,45.7%,8.24% (active),22.8%,13.3%,43.9%,20.9%,76.6%,40.4%,16.7%,56.8%,29.8%,28.5%
